# Hit rate of the full screen: of about 310,000 compounds, about 11,000 (3.5%) were called active. About 4% were inconclusive and are not listed. The sample holds actives, similar compounds and a random draw of the others, so the mix is not that of the screen. The call rests on the fitted dose curve; in most records, active means well fitted inhibition curve with a large enough effect; inconclusive means small, poorly fitted or top-dose-only effect, or another doubt; inactive means no such curve, though single readings can be large or run the other way.
# Molecular target: 4'-phosphopantetheinyl transferase ffp (Bacillus subtilis) (UniProt Q9F4F7)
# Experiment: qHTS Assay for Inhibitors of Bacillus subtilis Sfp phosphopantetheinyl transferase (PPTase);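 further: the enzyme is Sfp with the accession as filed and its product quenches rhodamine fluorescence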;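 on largest response in the series, negative = inhibition: 0% = enzyme reaction without inhibitor and -100% = no enzyme wells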
# Conditions: Biochemical Sfp PPTase activity
# Excerpt: Assay Submitter: Michael Burkart, University of California, San Diego
# Screening Center PI: Austin, C.P.
# Screening Center: NIH Chemical Genomics Center [NCGC]
# The covalent attachment of a phosphopantetheinyl (4'-PP) arm to a variety of synthases and other proteins is a key posttranslational protein modification. The 4'-PP is installed on the proteins post-translationally from coenzyme A (CoA) on a conserved serine residue by action of phosphopantetheinyl transferase (PPTase) enzymes. Phosphopantetheinylation is essential for synthase activity, and removal of the PPTase gene precludes natural product synthesis in microorganisms, or in the case of fatty acid biosynthesis, renders the organism unviable. PPTase enzymes belong to a distinct structural superfamily. Within bacteria, these enzymes are grouped into two classes based upon primary structure, the AcpS-Type and Sfp-Type PPTases.
# Sfp-type PPTases, corresponding to an activator of surfactin production in Bacillus subtilis, are responsible for modifying type I polyketide and nonribosomal peptide synthases of prokaryotes. Sfp-type PPTases are responsible for the activation of a variety of pathogen-associated virulence factors. Among these compounds are toxins such as mycolactone from Mycobacterium ulcerans, siderophores such as vibriobactin from Vibrio cholerae or mycobactin from Mycobacterium tuberculosis, as well as the mycolic acids which form the waxy cell wall of Mycobacteria. The biosyntheses of these natural products are considered attractive targets for drug design.
# In search of small molecule Sfp-PPTase inhibitors, a fluorescence quenching assay was developed for detection of Bacillus subtilis Sfp-PPTase enzymatic activity in a miniaturized high-throughput format. The consensus ybbr acceptor peptide […] was N-terminally labeled with Black Hole Quencher-2 (BHQ-2) and used in combination with rhodamine-labeled coenzyme A as a co-substrate.
# Inhibition of Sfp-PPTase was detected by recording the fluorescence intensity change over a 30-minute reaction period at a 525 nm excitation and 598 nm emission. Reagents were supplied by Michael Burkart and Timothy Foley, University of California at San Diego.
# This BioAssay deposition is for validation of the developed Sfp-PPtase assay.
# Assay Buffer: 50 mM Hepes-Na pH 7.6, 10 mM MgCl2, 0.01% Nonidet P-40, and 0.01% BSA.
# 3 uL of Sfp-PPTase enzyme (final concentration 15 nM) and 1 uL of substrate mixture (final concentration for rhodamine-CoA and BHQ-2-YbbR 5 uM and 12.5 uM, respectively) dispensed in columns 1, 2, 5 - 48. Columns 1 and 2 used to generate neutral control (uninhibited reaction)
# Three uL of reagents, consisting of buffer (in columns 3 and 4 as negative control) and Sfp-PPTase (in columns 1, 2, 5 - 48) were dispensed into 1,536-well Greiner black solid bottom plate. Compounds (23 nL) were transferred via Kalypsys pintool equipped with 1,536-pin array. The plate was incubated for 15 min at room temperature, followed by the addition of 1 uL substrate to start the reaction. The plate was then centrifuged at 1000 rpm for 15 seconds, and the fluorescence intensity recorded on a ViewLux High-throughput CCD imager (Perkin-Elmer) using standard BODIPY optics (525 nm excitation and 598 nm emission). The plate was then incubated for 30 minutes, and a second read on the ViewLux was performed. The fluorescence intensity difference over the 30-minute period was used to calculate the respective reaction rate for each well.
# Potency means the concentration at half of the fitted maximal effect.
SMILES,"largest response in the series, negative = inhibition",Potency
CCn1c(SCC(=O)c2ccc(Cl)s2)nnc1-c1cccs1,-7.42% (inactive),–
CC(NCCc1ccc(S(N)(=O)=O)cc1)C(=O)NCc1ccccc1 (configuration not stated),4.54% (inactive),–
CS(=O)(=O)c1ccccc1C(=O)Nc1ccc2sccc2c1,8.96% (inactive),–
O=C(NCCc1ccccc1)C(=O)NCC1OCCN1S(=O)(=O)c1cccs1 (configuration not stated),15% (inactive),–
Cc1nonc1C1CCCN1C(=O)c1cc(COc2cccc(C(F)(F)F)c2)on1 (configuration not stated),14.2% (inactive),–
COc1cc(NC(=S)N2CCCC(C)C2)cc(OC)c1OC (configuration not stated),–,20 µM (active)
O=C(NNC(=S)NCCCN1CCOCC1)c1ccncc1,–,28.2 µM (active)
CCC(=O)c1cn(CCOc2ccccc2OC)c2ccccc12,2.97% (inactive),–
CCOc1ccc(N/C=C/C(=O)c2cc(OC)c(OC)c(OC)c2)cc1,-7.21% (inactive),–
COc1cc2ccccc2cc1C(=O)Nc1nc(C)c(C(C)=O)s1,-2.33% (inactive),–
O=C(N/N=C/c1ccoc1)c1ccc(Cl)cc1Cl,5.37% (inactive),–
CC1(C)CCc2nc(SCc3ccccc3)c(C#N)cc2C1,-5.3% (inactive),–
CC(C)(COC(=O)Nc1ccccc1)COC(=O)Nc1ccccc1,5.47% (inactive),–
CCN(CC)C(=O)c1sc2nc(-c3ccccc3)ccc2c1N,–,20 µM (active)
CC1CCCCN1C(=O)Cn1c(=O)oc2cc(S(=O)(=O)N3CCCCC3)ccc21 (configuration not stated),10.7% (inactive),–
Cc1cc2c(cc1S(=O)(=O)CCC(=O)NCc1ccccc1)OCC(=O)N2,18.5% (inactive),–
COc1ccc(C(=O)Nc2ccccc2C(=O)N2CCN(c3ccccc3)CC2)cc1,5.69% (inactive),–
COc1ccccc1CCNC(=O)C1CCN(C(=O)/C=C/c2ccccc2)CC1,-8.37% (inactive),–
O=C(COC(=O)CCC(=O)c1cccs1)NCc1ccco1,–,35.5 µM (active)
CCOc1cc(C(=S)N2CCOCC2)ccc1O,–,14.1 µM (active)
Cc1ccc(C2Nc3cccc4cccc(c34)N2)cc1,-26.1% (inactive),–
CCn1c(C)c(C)c2cc(C(=O)N3CCN(c4cccc(C)c4C)CC3)ccc21,-24.3% (inactive),–
CCCCNC(=O)CCn1nc(-c2ccc(Cl)cc2)ccc1=O,10.2% (inactive),–
COc1cccc(OC)c1C(=O)Nc1ccc2c(c1)n(C)c(=O)n2C,6.56% (inactive),–

SMILES,"largest response in the series, negative = inhibition",Potency
COc1ccccc1NC(=O)CCC(=O)N1CC(C)Oc2ccc(C)cc21 (configuration not stated),6.52% (inactive),–
Cc1ccc(NC(=O)c2c(NC(=O)CCC(=O)O)sc3c2CCCCC3)cc1,–,11.2 µM (active)
CC(C)c1cnc(NC(=O)Cc2ccccc2)s1,26.8% (inactive),–
O=C(Cc1cccs1)NCc1cccc(C(F)(F)F)c1,6.74% (inactive),–
COc1ccccc1N1CCN(C(=O)c2cc(=O)c3cc(C)ccc3o2)CC1,-2.28% (inactive),–
CCOc1ccc(Cn2nnc(C(=O)NCc3ccccc3)c2N)cc1,9.87% (inactive),–
C=CCn1c(C)cc(C(=O)CN2C(=O)c3ccccc3C2=O)c1C,1.15% (inactive),–
NS(=O)(=O)c1cccc(NC(=O)CSc2nc3ccccc3n2-c2ccccc2)c1,–,79.4 µM (active)
CCCn1c(C2CCCN2c2nc(-c3ccc(C)cc3)cs2)nc2cc(Cl)c(N3CCCCC3)cc21 (configuration not stated),-23.2% (inactive),–
S=c1[nH]nc(NCCc2ccccc2)s1,–,22.4 µM (active)
Cc1ccc(C)c(NC(=O)CCC(=O)NNC(=O)c2cccs2)c1,3.73% (inactive),–
COc1ccc(CS(=O)/C(Cl)=C(/Cl)C(=O)Nc2ccc(OC)nc2)cc1 (configuration not stated),–,14.1 µM (active)
CC(=O)N1C(=O)/C(=C2\SC(=S)N(NC(=O)c3ccc(O)cc3)C2=O)c2ccccc21,–,50.1 µM (active)
COc1ccc2[nH]c(=O)c(C3c4cc(OC)c(OC)cc4CCN3C(=O)c3ccco3)cc2c1 (configuration not stated),-2.97% (inactive),–
COc1cc(COCC(O)CN2CCN(Cc3ccc4c(c3)OCO4)CC2)cc(OC)c1OC (configuration not stated),8.76% (inactive),–
O=C(Nc1ccc(N2CCOCC2)c(Cl)c1)c1ccc(S(=O)(=O)N2CCOCC2)cc1,10.6% (inactive),–
Cc1ccc(C)c(S(=O)(=O)Nc2cc(C)on2)c1,10.8% (inactive),–
Cc1ccc(C2SCC(=O)N2c2ccccc2)cc1 (configuration not stated),-9.8% (inactive),–
CCOc1ccc(-n2c(SCC(=O)Nc3ccc(OC)cc3)nc3sc4c(c3c2=O)CCN(C)C4)cc1,-4.55% (inactive),–
COc1ccc(CCNc2nc(-c3cccc(NC(C)=O)c3)cs2)cc1OC,-23.9% (inactive),–
CCCCOC(=O)Cn1c(=N)n(CCN(CC)CC)c2ccccc21,8.57% (inactive),–
CCOc1ccccc1NS(=O)(=O)c1c[nH]c(C(=O)OC)c1,4.59% (inactive),–
COc1cc(C(=O)NCc2cc3cc(Cl)ccc3n2C)cc(OC)c1OC,9.69% (inactive),–

# Reference: PubChem BioAssay AID1490 (National Center for Advancing Translational Sciences (NCATS), 2009)
